Calls of active or inactive are those of the source.
Legend:
Albumin (Bos taurus) = Albumin (Bos taurus) (UniProt P02769); assay: compounds binding labelled BSA control protein – biochemical, small-molecule microarray, Alexa647 label, 635/667 nm fluorescence, artefact control for SMM control protein annotation, profiling panel (AID 1118); details: BSA-A647 binding, fluorescence 635 nm, higher = more signal;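 also: score merges 667 nm emission intensity and signal-to-noise per printed compound spot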
[1] = probe aXIP binding to arrayed compounds – biochemical, NeuroSMM set, 635/667 nm fluorescence, primary screen (AID 1119); details: small-molecule microarray, higher = more signal, called active from +8 up or from −8 down;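 also: probe is the protein aXip251-270 applied at 1 µg/mL to compound-printed slides; binding of probe to printed compounds measured as 667 nm fluorescence plus signal to noise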
[2] = probe aNOTCH3 binding on compound microarray – biochemical, small-molecule microarray, 635/667 nm fluorescence, primary screen (AID 1120); details: higher = more signal;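 also: probe is a biotin-tagged antibody raised against NOTCH3 rather than NOTCH3 protein; score merges spot fluorescence near 667 nm with spot signal to noise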
[3] = probe aNOTCH2 binding on compound microarray – biochemical, small-molecule microarray, 635/667 nm fluorescence, primary screen (AID 1121); details: higher = more signal;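 also: score merges feature fluorescence read at 667 nm with its signal to noise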
[4] = target: Carbonic anhydrase 2 (Homo sapiens) (UniProt P00918); assay: compounds binding carbonic anhydrase 2 – biochemical, small-molecule microarray, Alexa647-labelled CAII, profiling panel (AID 1122); details: CAII-A647 binding fluorescence, higher = more signal
[5] = COS7 lysate on small-molecule microarray, probe aHis, 635 nm (AID 1123); details: COS7 cell lysate, fluorescence, higher = more signal;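 also: z-score combines 667nm fluorescence intensity with signal-to-noise per printed compound spot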
[6] = probe aLAP1 signal on lysate-treated microarray – cell lysate, small-molecule microarray, COS7 lysate, primary screen (AID 1124); details: probe aLAP1, fluorescence, higher = more signal;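 also: lysate comes from COS7 cells expressing LAP1 and is applied at 0.3 µg/mL; score merges spot fluorescence near 667 nm with signal-to-noise over triplicate slides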
Sam68 (KHDRBS1) = assay: compounds binding KHDRBS1 protein – biochemical, small-molecule microarray, 635 nm fluorescence, primary screen (AID 1125); details: higher = more signal;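 also: score merges 667 nm channel intensity with signal to noise over triplicate slides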
[7] = test system: Chordin-like protein 2 (CHRDL2); assay: compounds binding chordin-like 2 – biochemical, small-molecule microarray, 635 nm fluorescence, primary screen (AID 1126); details: fluorescence 635 nm, higher = more signal;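 also: printed compound slides probed with Chrdl2 protein at 4 µg/mL for 1 h at 4 C; score merges 667 nm emission intensity with signal to noise over three replicate slides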
[8] = target: Concanavalin-A (Canavalia ensiformis) (UniProt P02866); assay: compounds binding concanavalin A lectin – biochemical, small-molecule microarray, Alexa647 label, 635 nm, artefact control for SMM control protein annotation, primary screen (AID 1127); details: ConA-A647 binding fluorescence, higher = more signal;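 also: z combines 667 nm emission intensity with signal-to-noise across three replicate slides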
Concanavalin-A (Canavalia ensiformis), sequence (P02866 whole entry, looked up): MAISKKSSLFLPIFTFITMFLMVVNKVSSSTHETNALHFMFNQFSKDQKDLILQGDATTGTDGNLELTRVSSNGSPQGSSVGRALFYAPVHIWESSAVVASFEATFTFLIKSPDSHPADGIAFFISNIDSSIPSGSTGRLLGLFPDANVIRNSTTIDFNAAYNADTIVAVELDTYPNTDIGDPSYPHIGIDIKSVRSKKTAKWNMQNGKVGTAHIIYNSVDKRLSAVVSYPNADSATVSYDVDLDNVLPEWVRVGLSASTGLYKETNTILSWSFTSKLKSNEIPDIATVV

Albumin (Bos taurus), sequence (P02769 whole entry, looked up): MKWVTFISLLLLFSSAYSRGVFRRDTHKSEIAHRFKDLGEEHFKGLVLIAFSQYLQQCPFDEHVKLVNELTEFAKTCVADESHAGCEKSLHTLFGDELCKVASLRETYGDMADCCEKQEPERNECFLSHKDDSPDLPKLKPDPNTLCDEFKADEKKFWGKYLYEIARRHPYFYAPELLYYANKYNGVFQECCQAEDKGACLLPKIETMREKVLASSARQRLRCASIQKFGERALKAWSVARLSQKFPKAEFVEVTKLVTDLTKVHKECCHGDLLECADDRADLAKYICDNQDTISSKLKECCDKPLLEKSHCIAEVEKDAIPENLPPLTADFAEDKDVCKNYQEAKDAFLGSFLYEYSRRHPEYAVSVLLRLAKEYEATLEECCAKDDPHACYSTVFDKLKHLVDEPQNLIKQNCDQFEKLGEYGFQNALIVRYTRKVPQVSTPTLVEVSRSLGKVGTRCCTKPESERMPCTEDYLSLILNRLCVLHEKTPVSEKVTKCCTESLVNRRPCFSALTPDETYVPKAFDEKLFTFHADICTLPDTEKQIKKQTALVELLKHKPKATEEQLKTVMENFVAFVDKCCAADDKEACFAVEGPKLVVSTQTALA

Compound | composite z-score (Albumin (Bos taurus)) | composite Z-score [1] | composite z-score [2] | composite z-score [3] | composite z-score [4] | composite z-score [5] | composite z-score [6] | composite z-score (Sam68 (KHDRBS1)) | composite z-score [7] | composite z-score [8]
COc1ccc([Si](C)(C)[C@H]2[C@H](CCO)O[C@@]3(C(=O)N(Cc4ccccc4)c4ccc(N5CCOC5=O)cc43)[C@@H]2C)cc1 | 0.711 | -0.326 (inactive) | 0.0311 | -0.149 | 0.299 | 0.644 | -0.174 | 0.832 | 0.524 | 1.15
C=CCNC(=O)[C@@H]1[C@H]2C(=O)O[C@H](c3ccccc3)[C@H](c3ccccc3)N2[C@H](c2ccc(OCCO)cc2)[C@@]12C(=O)N(C(=O)OCCOC)c1ccc(C#CCCO)cc12 | 0.474 | 0.365 (inactive) | 0.0422 | -0.0677 | 0.576 | 1.23 | 0.659 | 1.27 | 0.528 | 1.11
COCCOC(=O)N1C(=O)[C@@]2(c3cc(C#CCC(C(=O)OC)C(=O)OC)ccc31)[C@H](C(=O)NC[C@H](O)c1ccccc1)[C@H]1C(=O)O[C@H](c3ccccc3)[C@H](c3ccccc3)N1[C@@H]2c1ccc(OCCO)cc1 | 0.45 | 1.02 (inactive) | 0.0899 | -0.099 | 0.521 | 1.66 | 0.257 | 1.3 | 1.13 | 1.14
COCCOC(=O)N1C(=O)[C@@]2(c3ccccc31)[C@H](c1ccccc1OCCO)N1[C@H](c3ccccc3)[C@H](c3ccccc3)OC(=O)[C@H]1[C@@H]2C(=O)N1CCCCCCC1 | -0.0233 | 7.47 (inactive) | 2.15 | 1.16 | 0.935 | 4.27 | 1.96 | 1.29 | 1.47 | 0.883
CCOC(=O)C1=C[C@@H](C(C)(C)C)N(S(=O)(=O)c2ccc(C)cc2)[C@H]1c1ccccc1 | 0.907 | 0.265 (inactive) | 0.176 | -0.0836 | 0.343 | 0.29 | 0.931 | 1.31 | -0.196 | 0.94
COc1ccc(CCNC(=O)[C@@]2(Cc3ccccc3I)c3ccccc3C(=O)N(Cc3ccccc3Cl)[C@H]2c2ccc(CO)cc2)cc1 | -0.41 | 1.24 (inactive) | 0.385 | 0.111 | 0.731 | 1.34 | 0.529 | 0.576 | -0.311 | 0.555
O=C1O[C@H](c2ccccc2)[C@H](c2ccccc2)N2[C@H]1[C@@H](C(=O)Nc1nc3ccccc3s1)[C@]1(C(=O)Nc3ccc(C#CC4=CCCCC4)cc31)[C@H]2c1ccc(O)cc1 | 0.658 | 0.156 (inactive) | 0.278 | -0.117 | 0.185 | 2.16 | -0.0648 | 1.3 | -0.12 | 0.973
CCC(CC)C(O)C1C=CC2C(=O)N(c3ccccc3)C(=O)C2N1Nc1ccc([N+](=O)[O-])cc1 (stereo not given) | 1.01 | 1.13 (inactive) | 0.443 | 0.125 | 0.573 | 1.72 | 1.35 | 1.3 | -0.0998 | 1.05
O=C1C2C=CC(C(O)C=Cc3ccc([N+](=O)[O-])cc3)N(Nc3ccccc3)C2C(=O)N1c1ccccc1 (stereo not given) | 0.859 | 0.075 (inactive) | 0.346 | 0.0167 | 0.713 | 2.05 | 0.276 | 1.24 | -0.0982 | 1.1
COCCCNC(=O)[C@@]1(Sc2ccc(C)cc2)CC(=O)N(C(C)C)[C@@H]1c1ccc(CO)cc1I | -0.622 | 0.525 (inactive) | 0.0062 | -0.164 | 0.763 | 1.4 | 0.427 | 0.462 | -0.825 | 0.413
C=C(C)[C@@H]1CC=C(C(O)C2C=CC3C(=O)N(c4ccccc4)C(=O)C3N2Nc2ccc(C#N)cc2)CC1 (stereo not given in full) | 0.971 | 0.0421 (inactive) | 0.217 | 0.0963 | 0.643 | 2.46 | 0.429 | 1.31 | 0.355 | 1.16
Cc1ccc(F)cc1S(=O)(=O)N[C@@H]1CCN(Cc2cccc3[nH]ccc23)C1 | -0.864 | -1.15 (inactive) | 0.0749 | -0.154 | 0.708 | -0.339 | 0.136 | 0.289 | 1.23 | 0.249
C=C(CCCC)C(=O)CC[C@H](OC(C)=O)c1ccc(OCCO)cc1 | 0.551 | 0.517 (inactive) | -0.292 | -0.181 | -0.43 | -0.543 | -0.52 | -0.578 | -0.858 | 0.924
COCCCNC(=O)[C@@H]1c2ccccc2C(=O)N(C2Cc3ccccc3C2)[C@H]1c1ccc(CO)cc1 | -0.423 | 0.47 (inactive) | -0.0584 | -0.0772 | 0.724 | 1.19 | 0.59 | 0.749 | 0.573 | 0.286
CC(C)C(=C=CC[C@@H](O)c1cccc(OCCO)c1)C[C@@H](O)COCc1ccccc1 | 0.15 | -1.39 (inactive) | -0.0708 | -0.0865 | 0.763 | 0.75 | 0.102 | -0.0876 | -0.456 | 0.346
CC(=O)NCCCC[C@@H]1NC(=O)[C@H]2C[C@@H](C(=O)NCCCCCNC(=O)CS)[C@@H](c3cccc(OCCO)c3)N2C1=O | 0.419 | 1.98 (inactive) | -0.27 | -0.173 | 0.364 | 2.34 | -0.178 | 0.742 | 0.715 | 0.493
COCC1=C2[C@@H](CCc3ccccc3)OB(O)C[C@@H]2[C@@H]2C(=O)N(C)C(=O)[C@@H]2C1 | 0.229 | 0.289 (inactive) | -0.0918 | -0.108 | 0.21 | 0.06 | -0.179 | 0.106 | 0.5 | -0.141

Compound | composite z-score (Albumin (Bos taurus)) | composite Z-score [1] | composite z-score [2] | composite z-score [3] | composite z-score [4] | composite z-score [5] | composite z-score [6] | composite z-score (Sam68 (KHDRBS1)) | composite z-score [7] | composite z-score [8]
C=CCC(OC(C)=O)[C@@H]1[C@@H](N(Cc2cccc3ccccc23)C(=O)c2cccc3ccccc23)c2cc(OCCCO)ccc2N1C(=O)c1ccc2ccccc2c1 (stereo not given in full) | 0.0949 | 0.128 (inactive) | 0.0676 | -0.0883 | 0.206 | -0.203 | -0.225 | -0.047 | 0.0526 | -0.0264
Cc1ccc(S[C@]2(C(=O)NC(C)C)CC(=O)N(Cc3ccccc3Cl)[C@@H]2c2ccc(CO)cc2)cc1 | 0.29 | 0.0728 (inactive) | -0.294 | -0.146 | 0.717 | 0.634 | 0.542 | -1.21 | -1.85 | -0.744
CO[C@H]1O[C@H](CO)[C@@H](OC(=O)Nc2ccc(C#N)cc2)[C@@H]2OC(=O)[C@H](Cc3cccc(Br)c3)C/C=C/C[C@@H](Cc3cccc(Br)c3)C(=O)O[C@@H]12 | 0.348 | 0.656 (inactive) | 0.0935 | -0.0711 | 0.26 | 0.913 | 0.23 | 0.697 | 0.116 | 0.384
CC(C)C[C@@H]1NC(=O)[C@@H]2C[C@H](C(=O)NCCCCCC[N+](C)(C)C)[C@H](c3cccc(OCCO)c3)N2C1=O | -0.391 | 0.0931 (inactive) | -0.0311 | -0.128 | 0.511 | 2.37 | 0.241 | 0.584 | 0.562 | 0.644
COCCOC(=O)N1C(=O)[C@@]2(c3cc(C#CCC(C(=O)OC)C(=O)OC)ccc31)[C@H](C(=O)NC[C@H](O)c1ccccc1)[C@H]1C(=O)O[C@H](c3ccccc3)[C@H](c3ccccc3)N1[C@@H]2c1ccc(O)cc1 | 0.661 | -0.0756 (inactive) | -0.0014 | -0.0974 | 0.614 | 1.67 | 0.243 | 0.378 | -0.769 | 0.708
CCCCNC(=O)c1ccc(C#C[Si](C(C)C)(C(C)C)C(C)C)c(OC(C)=O)c1 | -0.154 | 0.168 (inactive) | 0.089 | -0.117 | 0.925 | 0.1 | -0.18 | 0.823 | 1.33 | 0.94
O=C1O[C@H](c2ccccc2)[C@H](c2ccccc2)N2[C@H]1[C@@H](C(=O)N1CCCCCCC1)[C@]1(C(=O)Nc3ccc(C#CC4(O)CCCCCC4)cc31)[C@H]2c1ccccc1OCCO | 0.573 | 9.08 (active) | 2.18 | 1.13 | 1.02 | 5.1 | 1.42 | 1.34 | 1.73 | 0.952
COc1ccc(C(=O)Nc2cccc(CN3C(=O)[C@@]4(O[C@@H](CC(=O)N(CCO)Cc5ccccc5)[C@H]([Si](C)(C)c5ccc(OC)cc5)[C@H]4C)c4ccccc43)c2)cc1 | 0.441 | 0.799 (inactive) | -0.122 | -0.0868 | 0.56 | 1.56 | 0.229 | 1.19 | 0.351 | 0.601
O=C1C[C@@](C(=O)NCC(F)(F)F)(c2ccc([N+](=O)[O-])cc2)[C@@H](c2ccc(CO)cc2)N1CC12CC3CC(CC(C3)C1)C2 | -0.191 | 1.68 (inactive) | 0.6 | 0.0345 | 0.502 | 2.17 | -0.0251 | 1.29 | 0.297 | 1.13
C[C@]1(C(=O)O)c2ccccc2C(=O)N(Cc2ccc(OC(F)(F)F)cc2)[C@H]1c1ccc(CO)cc1 | 0.12 | 0.219 (inactive) | -0.104 | 0.109 | 0.73 | 1.61 | 0.902 | -0.0536 | -0.758 | -0.783
O=C(O)[C@@H]1C[C@@H]2C(=O)N3CCC[C@H]3C(=O)N2[C@@H]1c1cccc(OCCO)c1 | 0.778 | 2.44 (inactive) | 1.56 | 1.07 | 0.849 | 4.04 | 1.04 | 1.33 | 1.11 | 1.24
COCC(=C=CC[C@H](O)c1cccc(OCCO)c1)C[C@H](O)COCc1ccccc1 | 0.484 | -0.141 (inactive) | 0.187 | 0.104 | 0.742 | 2.13 | 0.66 | 0.938 | -0.227 | -0.564
C=CCNC(=O)[C@H]1[C@@H]2C(=O)O[C@@H](c3ccccc3)[C@@H](c3ccccc3)N2[C@@H](c2ccc(OCCO)cc2)[C@]12C(=O)N(C(=O)OCCOC)c1ccc(C#Cc3ccc(OC)cc3)cc12 | 0.358 | -0.292 (inactive) | 0.154 | -0.0995 | 0.447 | 0.656 | 0.636 | 1.3 | 0.302 | 1.09
CN(C)C(=O)[C@@]1(Cc2ccccc2)COC(c2ccc(OCCCO)cc2)=N1 | 0.66 | -0.655 (inactive) | -0.507 | -0.308 | 0.541 | 2.86 | 0.178 | 0.581 | 0.26 | 0.113
CC(C)C[C@@H]1NC(=O)[C@@]23C(=O)N[C@@H](Cc4ccccc4)C2[C@H](C)[C@@]2(C)O[C@H]2C3/C=C/C/C=C\CNC(=O)[C@@H](C)NC1=O (stereo not given in full) | 0.663 | -0.106 (inactive) | -0.251 | -0.196 | 0.449 | -0.128 | -0.217 | -0.604 | 0.643 | 0.075
NC(=O)[C@@H]1[C@H]2C(=O)O[C@H](c3ccccc3)[C@H](c3ccccc3)N2[C@H](c2ccc(OCCO)cc2)[C@@]12C(=O)Nc1ccc(C#CCCO)cc12 | 0.629 | 0.238 (inactive) | -0.12 | -0.0681 | 0.407 | 0.661 | 0.959 | 0.837 | -0.178 | 0.557

From PubChem BioAssay
